In PubChem BioAssay (Tox21):
Results filed as inconclusive are left out. A call without a number means that no potency is given here. A number with no mark means an inactive call. Calls of active or inactive are those of the source. The call rests on the fitted dose curve.

Target: Beta-2 adrenergic receptor (Homo sapiens) (UniProt P07550)
Assay: Adrenergic beta2 receptor (ADRB2) small molecule agonists, cell-based qHTS assay (AID 1963593);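 on activation: CHO cells stably overexpressing human ADRB2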
Summary of the method: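 CHO cells stably over-expressing ADRB2 were plated overnight at 37C, then dosed with compounds plus a stimulation mix containing 100uM IBMX and 25uM Ro-20-1724 for 0.5hr at room temperature. cAMP was measured by HTRF competition, 1hr.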
Potency means the concentration at half of the fitted maximal effect.

Chain of Beta-2 adrenergic receptor (Homo sapiens) (P07550 whole entry, looked up): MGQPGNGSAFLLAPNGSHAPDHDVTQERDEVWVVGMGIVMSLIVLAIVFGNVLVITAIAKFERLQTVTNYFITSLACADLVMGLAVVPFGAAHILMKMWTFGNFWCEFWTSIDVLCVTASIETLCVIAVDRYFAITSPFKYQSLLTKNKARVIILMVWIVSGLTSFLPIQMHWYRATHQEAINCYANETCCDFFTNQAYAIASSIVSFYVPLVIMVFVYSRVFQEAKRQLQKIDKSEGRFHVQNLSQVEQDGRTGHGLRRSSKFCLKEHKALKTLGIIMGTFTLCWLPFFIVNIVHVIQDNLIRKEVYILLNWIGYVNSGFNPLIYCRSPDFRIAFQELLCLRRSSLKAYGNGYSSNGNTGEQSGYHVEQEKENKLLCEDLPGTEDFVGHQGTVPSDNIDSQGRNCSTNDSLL

| SMILES | Potency | activation |
| --- | --- | --- |
| O=C1OC(CN2CCOCC2)CN1/N=C/c1ccc([N+](=O)[O-])o1 (stereo not given) | inactive |  |
| CC(O)CCCCn1c(=O)c2c(ncn2C)n(C)c1=O (stereo not given) | inactive |  |
| COc1ccc(NC(C)=O)cc1 | inactive |  |
| CCCCOCCOCCOCCO | inactive |  |
| C=CCOCC(CO)(COCC=C)COCC=C | inactive |  |
| CC(=O)OCC(=O)Nc1cc(C#N)cc(NC(=O)COC(C)=O)c1Cl | inactive |  |
| C[C@@H](O)[C@H]1C(=O)N2C(C(=O)O)=C(SCCN=CN)C[C@H]12 | inactive |  |
| OCCCCl | inactive |  |
| CC(=O)N[C@@H](Cc1ccc(O)cc1)C(=O)O | inactive |  |
| Nc1cc(-c2ccncc2)c[nH]c1=O | inactive |  |
| CCCCCCC(C)(C)C(=O)O | inactive |  |
| CN1CCCC1 | inactive |  |
| CNc1ccccc1 | inactive |  |
| CCCCOC(=O)CCS | inactive |  |
| Clc1ccc(C(c2ccccc2Cl)C(Cl)Cl)cc1 (stereo not given) | inactive |  |
| CC(C)Oc1ccc2c(=O)c(-c3ccccc3)coc2c1 | inactive |  |
| CC(C)=CCC[C@H](C)CC=O | inactive |  |
| CC(CCC(=O)O)C(=O)O (stereo not given) | inactive |  |
| COC(=O)C1=C(C)NC(C)=C(C(=O)OCC(C)C)C1c1ccccc1[N+](=O)[O-] (stereo not given) | 11.9 µM (active) |  |
| CC1=C(O)C(=O)C(C)O1 (stereo not given) | inactive |  |
| CCOCCOCCOCCO | inactive |  |
| CC/C=C\CCOC(=O)C(C)C | inactive |  |
| CC(C)=O | inactive |  |
| CCCCCCCCCCCCCCC(=O)NC(CO)CCCCCCCCCCCCCC (stereo not given) | inactive |  |
| O=C(O)c1cccc(C(F)(F)F)c1 | inactive |  |

| SMILES | Potency | activation |
| --- | --- | --- |
| CC1=C(CC(=O)O)c2cc(F)ccc2/C1=C\c1ccc(S(C)=O)cc1 (stereo not given) | inactive |  |
| CC(=O)O[C@@H]1CC2C3CCc4cc(OC(=O)c5ccccc5)ccc4C3CCC2(C)[C@H]1OC(C)=O (stereo not given in full) | inactive |  |
| O=C(O)/C=C/c1ccccc1 | inactive |  |
| CCCCC(CC)COC(=O)c1ccc(O)cc1 (stereo not given) | inactive |  |
| C#CC(O)CCC (stereo not given) | inactive |  |
| CC(C)=CCC/C(C)=C/C(=O)O | inactive |  |
| Oc1cc(O)c2c(c1)O[C@H](c1ccc(O)c(O)c1)[C@H](O)C2 | inactive |  |
| CCCCCCCC(=O)[O-].CCCCCCCC(=O)[O-].[Zn+2] | inactive |  |
| O=C(O)Cc1ccc(CCNS(=O)(=O)c2ccc(Cl)cc2)cc1 | inactive |  |
| O=C(O)[C@@H](O)[C@H](O)[C@H](O)[C@@H](O)C(=O)O | inactive |  |
| CC1CNCC(C)O1 (stereo not given) | inactive |  |
| Cc1ncc(CSSCc2cnc(C)c(O)c2CO)c(CO)c1O | inactive |  |
| O=C(O)c1cc(-c2ccccc2)nc2ccccc12 | inactive |  |
| CCOC(=O)c1cc(=O)c2c(OCC(COc3cccc4oc(C(=O)OCC)cc(=O)c34)OC(=O)[C@@H](N)CCCCN)cccc2o1 | inactive |  |
| CCCC(C)CCC(C)=O (stereo not given) | inactive |  |
| OCC(O)CN1CCN(c2ccccc2)CC1 (stereo not given) | inactive |  |
| Oc1ccc(Cl)cc1Sc1cc(Cl)ccc1O | inactive |  |
| NC(=O)NNC(N)=O | inactive |  |
| CCC(C)NC(N)=O (stereo not given) | inactive |  |
| C=C(CC)C(=O)c1ccc(OCC(=O)O)c(Cl)c1Cl | inactive |  |
| CC(C)(c1cc(Br)c(OCC(Br)CBr)c(Br)c1)c1cc(Br)c(OCC(Br)CBr)c(Br)c1 (stereo not given) | inactive |  |
| CC(=O)c1ccc2ccccc2c1 | inactive |  |
| CCCCC(CC)COP(=O)(OCC(CC)CCCC)OCC(CC)CCCC (stereo not given) | inactive |  |
| CC(C)(C)NCCO | inactive |  |
| C=CCCCCCCCCCCC |  | -13.4% [at 8.39 µM] |

| SMILES | Potency | activation |
| --- | --- | --- |
| CCC(C)CO (stereo not given) | inactive |  |
| CCCSSCCC | inactive |  |
| O=S(=O)(O)c1ccc2cc(O)c(S(=O)(=O)O)cc2c1 | inactive |  |
| CCOCOCC | inactive |  |
| CNC1(C)C2CCC(C2)C1(C)C (stereo not given) | inactive |  |
| COc1ccc(C#N)cc1 | inactive |  |
| CC1CCC(C(C)(C)O)CC1 (stereo not given) | inactive |  |
| CC(Cl)COP(=O)(OCC(C)Cl)OCC(C)Cl (stereo not given) | inactive |  |
| COC(=O)CC(C(C)=O)C(=O)OC (stereo not given) | inactive |  |
| Cn1c(=O)c2[nH]c(Br)nc2n(C)c1=O | inactive |  |
| Clc1ccccc1C(c1ccccc1)(c1ccccc1)n1ccnc1 | inactive |  |
| COC(C)(C)CCO | inactive |  |
| COc1cc(C(=S)N2CCOCC2)ccc1O | inactive |  |
| CCN(C=O)CC | inactive |  |
| C=CCCCCCCCCC(=O)OCCCC | inactive |  |
| CC(CCO)CCc1ccccc1 (stereo not given) | inactive |  |
| N=C(N)c1ccccc1 | inactive |  |
| O=S(=O)(O)c1cccc2c(S(=O)(=O)O)cccc12 | inactive |  |
| CCC(=O)CC | inactive |  |
| CCCCCCCCCCCCCCCC(=O)NCCO | inactive |  |
| CO/N=C(/C(=O)N[C@@H]1C(=O)N2C(C(=O)O)=C(COC(N)=O)CS[C@H]12)c1ccco1 | inactive |  |
| O=C1CC(c2ccc(Cl)cc2)CC(=O)N1 | inactive |  |
| O=c1[nH]cnc2c1ncn2[C@@H]1O[C@H](CO)[C@@H](O)[C@H]1O | inactive |  |
| NCc1ccc(S(N)(=O)=O)cc1 | inactive |  |
| C=CC(=O)NCOCC(C)C | inactive |  |
